Measured values as given in PubChem BioAssay.
For part of these data: Entries with a potency or affinity are not part of this list. Activity calls are given as the source filed them. Unless noted, how the calls were made is not given here.

How the values were obtained:
[1] = antimalarial activity against Dd2 strain (AID 2302;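 active means growth inhibition above 50% at the single 2 µM test dose, taken to imply half-maximal potency below 2 µM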;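 further: 0% = DMSO untreated growth and 100% = chloroquine plus artemisinin killed control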); conditions: P. falciparum Dd2 in RBCs, LDH growth readout, 72 h; at 2 µM; active compounds read high
[2] = HepG2 cytotoxicity, primary screen, cytotoxicity control for P. falciparum antimalarial project, cell-based, ATP luminescence (AID 2303;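 active means inhibition above 50%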;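 further: 0% = DMSO wells and 100% = digitonin-killed cells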); conditions: HepG2 viability, 24-48 h, at 10 µM, active compounds read high
[3] = molecular target: L-lactate dehydrogenase (Plasmodium falciparum (isolate CDC / Honduras)) (UniProt Q27743); experiment: PfLDH activity inhibition – cell lysate, 3D7 strain, counter-screen for P. falciparum growth inhibition project (AID 2304);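 further: 0% = vehicle and 100% = reference inhibitor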; conditions: P. falciparum 3D7 crude extract, LDH APAD/NBT absorbance; at 2 µM; active compounds read high
[4] = inhibition of 3D7 malaria parasite growth – strain 3D7 (AID 2306);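 further: 0% = DMSO wells and 100% = chloroquine plus artemisinin control wells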; conditions: P. falciparum 3D7 erythrocytic growth, LDH absorbance, 72 h; at 2 µM; active compounds read high
[5] = molecular target: Calcium-dependent protein kinase 1 (Plasmodium falciparum (isolate 3D7)) (UniProt P62344); experiment: PfCDPK1 kinase inhibitors, biochemical, TCAMS library (AID 1159585; cut-off not given, nearly all actives have IC50 up to about 0.98 µM;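 further: inhibitors leave more ATP so luminescence rises with inhibition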); conditions: recombinant PfCDPK1, Kinase-Glo ATP depletion luminescence
[6] = molecular target: Plasmodium falciparum protein kinase 6 (PK6, PF3D7_1337100) (UniProt Q8IDW1); experiment: PfPK6 kinase inhibitors, biochemical, TCAMS library (AID 1159586); conditions: recombinant PfPK6, Kinase-Glo ATP depletion luminescence
[7] = molecular target: Protein kinase 7 (PK7), Plasmodium falciparum 3D7 (PF3D7_0213400) (UniProt Q7YTF7); experiment: inhibition of Plasmodium PK7 catalytic activity – biochemical, TCAMS antimalarial set, Kinase-Glo luminescence (AID 1159587); conditions: recombinant PfPK7, Kinase-Glo ATP depletion luminescence
[8] = molecular target: Calcium-dependent protein kinase 4 (Plasmodium falciparum (isolate 3D7)) (UniProt Q8IBS5); experiment: PfCDPK4 kinase inhibitors, biochemical, TCAMS library (AID 1159588; cut-off not given, nearly all actives have IC50 up to about 0.91 µM); conditions: recombinant PfCDPK4, Kinase-Glo ATP depletion luminescence
Chain of Calcium-dependent protein kinase 4 (Plasmodium falciparum (isolate 3D7)) (Q8IBS5 whole entry, looked up): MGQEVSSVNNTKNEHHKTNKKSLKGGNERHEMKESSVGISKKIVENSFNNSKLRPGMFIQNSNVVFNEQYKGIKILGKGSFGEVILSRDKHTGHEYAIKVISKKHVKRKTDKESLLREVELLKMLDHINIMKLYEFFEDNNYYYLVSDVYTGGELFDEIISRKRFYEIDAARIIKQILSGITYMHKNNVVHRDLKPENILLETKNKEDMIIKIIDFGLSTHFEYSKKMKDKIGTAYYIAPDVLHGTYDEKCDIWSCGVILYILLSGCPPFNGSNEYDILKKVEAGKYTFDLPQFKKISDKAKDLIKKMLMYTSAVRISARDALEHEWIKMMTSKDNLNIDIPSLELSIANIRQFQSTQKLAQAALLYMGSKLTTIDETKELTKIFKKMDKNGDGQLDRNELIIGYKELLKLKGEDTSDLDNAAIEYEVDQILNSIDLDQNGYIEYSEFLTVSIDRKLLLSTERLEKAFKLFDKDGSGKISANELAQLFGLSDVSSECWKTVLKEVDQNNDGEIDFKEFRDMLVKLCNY

Chain of Calcium-dependent protein kinase 1 (Plasmodium falciparum (isolate 3D7)) (P62344 whole entry, looked up): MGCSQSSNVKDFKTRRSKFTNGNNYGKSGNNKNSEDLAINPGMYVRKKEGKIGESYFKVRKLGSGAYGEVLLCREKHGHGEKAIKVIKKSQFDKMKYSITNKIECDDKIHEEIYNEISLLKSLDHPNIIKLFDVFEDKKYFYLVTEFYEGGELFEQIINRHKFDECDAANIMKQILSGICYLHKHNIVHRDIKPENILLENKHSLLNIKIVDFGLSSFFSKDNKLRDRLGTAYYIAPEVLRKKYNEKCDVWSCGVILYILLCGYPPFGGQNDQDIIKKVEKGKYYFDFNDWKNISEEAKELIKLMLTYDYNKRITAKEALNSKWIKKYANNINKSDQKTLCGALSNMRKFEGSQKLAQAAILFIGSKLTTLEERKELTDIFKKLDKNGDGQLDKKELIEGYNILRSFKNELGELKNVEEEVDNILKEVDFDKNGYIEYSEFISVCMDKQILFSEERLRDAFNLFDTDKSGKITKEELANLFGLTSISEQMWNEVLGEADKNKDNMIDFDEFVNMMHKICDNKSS
Chain of Protein kinase 7 (PK7), Plasmodium falciparum 3D7 (PF3D7_0213400) (Q7YTF7 1-343): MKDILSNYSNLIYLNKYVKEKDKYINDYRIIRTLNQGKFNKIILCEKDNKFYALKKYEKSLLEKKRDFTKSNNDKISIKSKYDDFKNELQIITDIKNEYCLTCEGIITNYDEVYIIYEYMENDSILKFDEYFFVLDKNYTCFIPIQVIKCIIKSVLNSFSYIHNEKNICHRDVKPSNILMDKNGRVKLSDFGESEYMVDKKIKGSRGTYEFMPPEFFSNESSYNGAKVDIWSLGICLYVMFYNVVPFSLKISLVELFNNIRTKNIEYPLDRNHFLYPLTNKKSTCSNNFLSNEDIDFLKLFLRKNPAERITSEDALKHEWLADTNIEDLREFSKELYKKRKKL
Chain of L-lactate dehydrogenase (Plasmodium falciparum (isolate CDC / Honduras)) (Q27743 whole entry, looked up): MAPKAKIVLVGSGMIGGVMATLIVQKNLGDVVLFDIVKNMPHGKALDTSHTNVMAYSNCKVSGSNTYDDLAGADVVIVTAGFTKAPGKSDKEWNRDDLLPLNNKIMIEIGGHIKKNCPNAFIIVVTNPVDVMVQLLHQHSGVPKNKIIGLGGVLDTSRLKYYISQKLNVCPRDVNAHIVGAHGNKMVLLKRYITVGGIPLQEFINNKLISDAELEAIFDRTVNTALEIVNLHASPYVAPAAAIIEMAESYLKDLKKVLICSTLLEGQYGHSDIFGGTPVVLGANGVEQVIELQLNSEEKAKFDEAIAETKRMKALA
Chain of Plasmodium falciparum protein kinase 6 (PK6, PF3D7_1337100) (Q8IDW1 1-305): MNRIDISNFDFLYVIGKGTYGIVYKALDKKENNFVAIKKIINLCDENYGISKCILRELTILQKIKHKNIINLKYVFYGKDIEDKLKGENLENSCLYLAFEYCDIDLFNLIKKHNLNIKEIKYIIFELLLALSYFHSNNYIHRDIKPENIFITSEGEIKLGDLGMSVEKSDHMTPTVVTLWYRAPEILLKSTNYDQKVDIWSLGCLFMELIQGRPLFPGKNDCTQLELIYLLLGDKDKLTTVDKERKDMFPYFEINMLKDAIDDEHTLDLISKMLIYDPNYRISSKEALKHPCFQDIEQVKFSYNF

CN1CCN(CCCCCCNc2c3ccccc3nc3ccccc23)CC1
inactive: growth inhibition [1] -4% | inhibition [2] 35% | inhibition [3] -3% | outcome [5] | outcome [6] | outcome [7] | outcome [8]
active: growth inhibition [4] 101%

COC(=O)/C=C/c1ccc(CCC(C)NCC(O)c2cccc(Cl)c2)cc1 (configuration not stated)
inactive: inhibition [2] 5% | inhibition [3] 4% | outcome [5] | outcome [6] | outcome [7] | outcome [8]
active: growth inhibition [1] 77% | growth inhibition [4] 94%

O=C(NCCCN1CCN(c2cccc(Cl)c2)CC1)c1ccc(-c2nc3cc(Cl)c(Cl)cc3[nH]2)cc1
inactive: inhibition [2] 3% | inhibition [3] -1% | outcome [5] | outcome [6] | outcome [7] | outcome [8]
active: growth inhibition [1] 95% | growth inhibition [4] 98%

CCOC(=O)C1=C(C)NC2=C(C(=O)C(C(=O)OC)C(C)C2)C1c1cc(Br)c(OCC)c(OC)c1 (configuration not stated)
inactive: inhibition [2] 8% | inhibition [3] 0% | outcome [5] | outcome [6] | outcome [7] | outcome [8]
active: growth inhibition [1] 99% | growth inhibition [4] 101%

COc1cccc2cc(C(=O)N[C@@H](CC(C)C)C(=O)N[C@H](/C=N/NC(=O)OC(C)(C)C)CC(=O)OC(C)(C)C)oc12
active: growth inhibition [1] 57% | growth inhibition [4] 85%
inactive: inhibition [2] 4% | inhibition [3] 0% | outcome [5] | outcome [6] | outcome [7] | outcome [8]

Cc1cccc(Nc2c(-c3cc(Br)ccc3O)nc3ncccn23)c1
active: growth inhibition [1] 98% | growth inhibition [4] 100%
inactive: inhibition [2] -2% | inhibition [3] 1% | outcome [5] | outcome [6] | outcome [7] | outcome [8]

Cc1nnc(-c2ccc3ccccc3c2)c2cn(-c3cccc([N+](=O)[O-])c3)nc12
active: growth inhibition [1] 67% | growth inhibition [4] 91%
inactive: inhibition [2] 29% | inhibition [3] 3% | outcome [5] | outcome [6] | outcome [7] | outcome [8]

Cc1ccc(S(=O)(=O)n2cc(-c3ccnc(N)c3)c3cc(Br)cnc32)cc1
active: growth inhibition [4] 98%
inactive: growth inhibition [1] 31% | inhibition [2] 8% | inhibition [3] 1% | outcome [5] | outcome [6] | outcome [7] | outcome [8]

OC(CNCc1ccccc1OCc1ccccc1)c1cc(Br)cs1 (configuration not stated)
active: growth inhibition [1] 88% | growth inhibition [4] 97%
inactive: inhibition [2] 16% | inhibition [3] 5% | outcome [5] | outcome [6] | outcome [7] | outcome [8]

Cc1cccc2[nH]c(-c3ccc(-c4cccc(NC(=O)NCc5ccccc5)c4)cc3)nc12
active: growth inhibition [4] 95%
inactive: growth inhibition [1] 0% | inhibition [2] 25% | inhibition [3] -6% | outcome [5] | outcome [6] | outcome [7] | outcome [8]

CS(=O)(=O)NCCCNCc1ccc(-c2cccc(-c3nc4ccc(F)cc4[nH]3)c2)cc1
inactive: growth inhibition [1] 1% | inhibition [2] 15% | inhibition [3] 5% | outcome [5] | outcome [6] | outcome [7] | outcome [8]
active: growth inhibition [4] 98%

CC(C)N1CCN(C(CN2CCN(CCCOc3cccc(F)c3)CC2)c2ccc(F)cc2)CC1 (configuration not stated)
active: growth inhibition [4] 92%
inactive: growth inhibition [1] 38% | inhibition [2] 38% | inhibition [3] 0% | outcome [5] | outcome [6] | outcome [7] | outcome [8]

NC(N)=NCCN(Cc1ccccc1)c1ccc(Cl)cc1
inactive: inhibition [2] -7% | inhibition [3] -3% | outcome [5] | outcome [6] | outcome [7] | outcome [8]
active: growth inhibition [1] 99% | growth inhibition [4] 100%

Cc1cccc(CN2CCCN(Cc3ccc(C(=O)Nc4ccc(Cl)cc4)cc3)CC2)c1
inactive: growth inhibition [1] 17% | inhibition [3] 3% | outcome [5] | outcome [6] | outcome [7] | outcome [8]
active: inhibition [2] 54% | growth inhibition [4] 92%

CN(c1ccccc1C(=O)Nc1ccccc1Oc1ccccc1)S(=O)(=O)c1ccccc1
active: growth inhibition [1] 80% | growth inhibition [4] 90%
inactive: inhibition [2] 2% | inhibition [3] -2% | outcome [5] | outcome [6] | outcome [7] | outcome [8]

COc1ccc(Nc2ncc3c(-c4cccc(NC(=O)Cc5cccnc5)c4)c[nH]c3n2)cc1OC
inactive: inhibition [2] 27% | inhibition [3] 1% | outcome [5] | outcome [6] | outcome [7] | outcome [8]
active: growth inhibition [1] 85% | growth inhibition [4] 98%

CCCCc1cc(NCc2ccncc2)nc(Nc2ccccc2)n1
inactive: growth inhibition [1] 4% | inhibition [2] -5% | inhibition [3] -3% | outcome [5] | outcome [6] | outcome [7] | outcome [8]
active: growth inhibition [4] 96%

COc1ccc(CNCc2ccc(-c3cccc(-c4nc5c(C)cccc5[nH]4)c3)cc2)cc1
active: growth inhibition [1] 101% | inhibition [2] 69% | growth inhibition [4] 102%
inactive: inhibition [3] -7% | outcome [5] | outcome [6] | outcome [7] | outcome [8]

Cc1cc(N(C)C2CCN(C)C2)nc(Nc2ccccc2Cl)n1 (configuration not stated)
active: growth inhibition [1] 84% | growth inhibition [4] 100%
inactive: inhibition [2] 1% | inhibition [3] -1% | outcome [5] | outcome [6] | outcome [7] | outcome [8]

CC(C)CNCc1ccc(-c2cccc(CN(CCN(C)C)C(=O)NCCc3ccccc3)c2)cc1
active: growth inhibition [4] 91%
inactive: growth inhibition [1] 37% | inhibition [2] 33% | inhibition [3] -6% | outcome [5] | outcome [6] | outcome [7] | outcome [8]

CCCNc1ccc2nccc(CCN3CCC(NCc4ccc5c(n4)NC(=O)CS5)CC3)c2n1
inactive: growth inhibition [1] -1% | inhibition [2] 24% | inhibition [3] -1% | outcome [5] | outcome [6] | outcome [7] | outcome [8]
active: growth inhibition [4] 103%

OC1CCC(Nc2ccc3ncc(-c4ccc5ccccc5c4)n3n2)CC1 (configuration not stated)
inactive: inhibition [3] 3% | outcome [5] | outcome [6] | outcome [7] | outcome [8]
active: growth inhibition [1] 94% | inhibition [2] 52% | growth inhibition [4] 95%

COc1ccc(Cl)cc1NC(=O)C(C)Nc1ccc(-c2ccccc2)cc1 (configuration not stated)
inactive: inhibition [2] -1% | inhibition [3] -1% | outcome [5] | outcome [6] | outcome [7] | outcome [8]
active: growth inhibition [1] 89% | growth inhibition [4] 91%

CCc1c(CCNCCCCCCNC(C)(C)Cc2ccc3c(c2CC)OCO3)ccc(OC)c1OC
active: growth inhibition [1] 50% | inhibition [2] 100% | growth inhibition [4] 101%
inactive: inhibition [3] -1% | outcome [5] | outcome [6] | outcome [7] | outcome [8]

CC(C)N1CCN(C(=O)c2ccc(CNCCCN3CCN(c4cccc(Cl)c4Cl)CC3)o2)CC1
inactive: growth inhibition [1] 36% | inhibition [2] 41% | inhibition [3] 1% | outcome [5] | outcome [6] | outcome [7] | outcome [8]
active: growth inhibition [4] 98%

Cc1cc(N2CCCN(CC3CCCCC3)CC2)nc(Nc2ccc(Br)cc2)n1
inactive: inhibition [2] 24% | inhibition [3] -1% | outcome [5] | outcome [6] | outcome [7] | outcome [8]
active: growth inhibition [1] 54% | growth inhibition [4] 95%

C=C(C)Cn1cc(C2CCN(CCCCNC(=O)c3sc(-c4ccc(Cl)cc4Cl)nc3CO)CC2)c2ccccc21
inactive: growth inhibition [1] 19% | inhibition [2] 22% | inhibition [3] 4% | outcome [5] | outcome [6] | outcome [7] | outcome [8]
active: growth inhibition [4] 82%

Cc1ccc(C(C)C)cc1CON1C(N)=NC(N)=NC1(C)C
active: growth inhibition [1] 92% | inhibition [2] 66% | growth inhibition [4] 94%
inactive: inhibition [3] -3% | outcome [5] | outcome [6] | outcome [7] | outcome [8]

CC(CN(C)C)C(=O)Nc1ccc(-c2csc(-c3nc4ccccc4[nH]3)c2)cc1 (configuration not stated)
active: growth inhibition [4] 84%
inactive: growth inhibition [1] 19% | inhibition [2] 28% | inhibition [3] -4% | outcome [5] | outcome [6] | outcome [7] | outcome [8]

CNC(=O)c1cc(S(=O)(=O)Nc2ccc(OC)cc2)cs1
inactive: growth inhibition [1] 48% | inhibition [2] 11% | inhibition [3] -6% | outcome [5] | outcome [6] | outcome [7] | outcome [8]
active: growth inhibition [4] 95%

Fc1ccc2nc(-c3cccc(-c4cccc(CNCc5cnn(-c6ccccc6)n5)c4)c3)[nH]c2c1
active: growth inhibition [1] 57% | growth inhibition [4] 91%
inactive: inhibition [2] 18% | inhibition [3] 4% | outcome [5] | outcome [6] | outcome [7] | outcome [8]

CC(=O)Nc1nc(C(=O)Nc2cccc(-c3cccc(-c4nc5ccc(F)cc5[nH]4)c3)c2)cs1
inactive: inhibition [2] 39% | inhibition [3] -2% | outcome [5] | outcome [6] | outcome [7] | outcome [8]
active: growth inhibition [1] 100% | growth inhibition [4] 101%

CC(=O)Oc1c(C2CCN(CCCCNC(=O)c3ccc(-c4ccc(C#N)cc4)cc3)CC2)ccc2c1CCCC2
inactive: inhibition [2] 21% | inhibition [3] 3% | outcome [5] | outcome [6] | outcome [7] | outcome [8]
active: growth inhibition [1] 52% | growth inhibition [4] 88%

Cc1cc(NCCc2ccc(O)cc2)nc(NCC(c2ccccc2)c2ccccc2)n1
active: growth inhibition [1] 77% | growth inhibition [4] 102%
inactive: inhibition [2] 22% | inhibition [3] 1% | outcome [5] | outcome [6] | outcome [7] | outcome [8]

COc1ccc2ncc(F)c(CCN3CCC(CNCc4cccc5c4OCO5)CC3)c2n1
active: growth inhibition [4] 93%
inactive: growth inhibition [1] 37% | inhibition [2] 39% | inhibition [3] -2% | outcome [5] | outcome [6] | outcome [7] | outcome [8]

CS(=O)(=O)CCNCc1cccc(-c2cc3c(Nc4ccc5c(cnn5Cc5ccccc5)c4)ncnc3s2)c1
inactive: inhibition [2] 36% | inhibition [3] 2% | outcome [5] | outcome [6] | outcome [7] | outcome [8]
active: growth inhibition [1] 101% | growth inhibition [4] 101%

COc1ccc(-c2cnc3[nH]cc(-c4ccc(C(=O)O)c(C)c4)c3c2)cn1
inactive: inhibition [2] 23% | inhibition [3] -5% | outcome [5] | outcome [6] | outcome [7] | outcome [8]
active: growth inhibition [1] 99% | growth inhibition [4] 99%

O=C(Nc1ccccc1F)NC1CCN(c2ccnc(Nc3ccc(F)cc3)n2)C1 (configuration not stated)
active: growth inhibition [1] 74% | growth inhibition [4] 95%
inactive: inhibition [2] 0% | inhibition [3] -7% | outcome [5] | outcome [6] | outcome [7] | outcome [8]

COc1ccc(S(=O)(=O)Nc2ccc(C(=O)NCc3ccc(C(F)(F)F)cc3)cc2)cc1N1CCN(CC2CC2)CC1
active: growth inhibition [4] 95%
inactive: growth inhibition [1] 1% | inhibition [2] 34% | inhibition [3] 2% | outcome [5] | outcome [6] | outcome [7] | outcome [8]
